Screens: PubChem BioAssay, Broad Institute
Ecoli rRNA inh: reduced GFP signal of wild-type E. coli, primary screen, bacterial rRNA inhibitor project, GFP/RFP fluorescence, OD600, single point; E. coli WT GFP vs humanized-ribosome RFP mutants, 24 h; hits give low values; DMSO median 0, no signal -100; GFP signal change (wild-type ribosome), % (no concentration beside the values); 350,000 compounds, 1.6% hits;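 active = significant combined selectivity score with lowered wild-type GFP, culture density cut under 30%, mutant RFP and density less affected; inactive = any of these conditions unmet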
SIRT5 block: SIRT5 desuccinylase inhibitors, primary screen, biochemical, fluorescence imaging, single point, set 5; NAD-dependent protein deacylase sirtuin-5, mitochondrial (Homo sapiens), Q9NXA8; Purified SirT5, succinyl-peptide AMC, trypsin-coupled fluorescence; inhibition, % at 15 µM; 330,000 compounds, 1.1% hits; in the data active = inhibition above about 15%
Target sequence (Q9NXA8 whole entry, looked up): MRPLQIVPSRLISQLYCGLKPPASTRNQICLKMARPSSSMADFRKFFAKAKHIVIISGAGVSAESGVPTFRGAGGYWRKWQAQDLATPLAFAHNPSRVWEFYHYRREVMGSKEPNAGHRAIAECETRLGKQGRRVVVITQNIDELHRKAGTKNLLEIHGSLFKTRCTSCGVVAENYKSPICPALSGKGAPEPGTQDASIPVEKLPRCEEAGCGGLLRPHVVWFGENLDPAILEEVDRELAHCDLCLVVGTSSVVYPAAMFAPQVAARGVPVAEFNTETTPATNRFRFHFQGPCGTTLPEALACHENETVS
LGR2 antag: inhibitors of bursicon-induced LGR2 CRE-luciferase signal, primary screen, cell-based, HEK293, CRE-luciferase reporter, bursicon stimulation | bursicon-stimulated, 4 h | inhibition, % at 9.99 µM | 380,000 compounds, 0.35% hits | AID 720647, 2013;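 active = drop in luminescence signal, shown as inhibition above about 50% in the replicate tests, limit read from the data, passing the limit was not always enough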;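 also: agonist challenge used bursicon conditioned medium at about half maximal strength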
PAX8 reporter: inhibitors of PAX8-driven TPO luciferase reporter, primary screen, RMG-I cells, single concentration; 360,000 compounds, 1.2% hits; inhibition, % at 12.6 µM; AID 652154, 2013; SteadyGlo, 24 h;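 active = mean replicate inhibition at least 60% with every replicate also reaching 60%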;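 also: luciferase light reporting Pax8 driven TPO promoter activity; plate controls were median of neutral control wells for no effect and mitoxantrone controls for full effect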
EWS-Fli inh: EWS/Fli-driven NR0B1 reporter inhibitors, primary screen, A673 cells, NR0B1 luciferase, luminescence, MLPCN library; viability-normalised; inhibition, % at 12.6 µM; 350,000 compounds, 0.67% hits; AID 651661, 2012;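 active = mean inhibition of at least 50% after viability correction, with every replicate also passing that limit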;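 also: firefly luciferase signal divided by Alamar Blue viability fluorescence both relative to DMSO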
PGC1a acetyl inh: inhibitors of PGC1a acetylation signal, primary screen, cell-based, U2OS, AlphaScreen, inhibitor mode. AID 651687, 2012. inhibition, % at 15.6 µM. 350,000 compounds, 0.17% hits. AlphaScreen anti-acetyl-lysine; with virally co-expressed GCN5 acetyltransferase;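 active = every replicate shows inhibition of at least 40%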;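 also: 0% = neutral control wells and 100% = positive control wells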
* marks the source's active call; other numbers are inactive results; · = no result given; ! = not confirmed by another sample. A selection: hits, their analogues and other compounds. The true share with any hit is near 3.4%.

SMILES	Ecoli rRNA inh	SIRT5 block	LGR2 antag	PAX8 reporter	EWS-Fli inh	PGC1a acetyl inh
O=c1n(-c2ccccc2)c(=O)n2n1CC(COc1ccccc1)=C1[C@@H](c3ccccc3)OB(O)C[C@@H]12	·	9.3	·	·	4.4	-3.0
C[C@H](CO)N1C[C@H](C)[C@@H](CN(C)Cc2cccc(F)c2)Oc2cc(C#Cc3ccccn3)ccc2S1(=O)=O	-1.1	-1.1	0.6	·	13.4	-29.5
C[C@@H]1CN([C@@H](C)CO)C(=O)c2cccc(NS(=O)(=O)c3ccc(F)cc3)c2O[C@H]1CN(C)Cc1ccc(C(=O)Nc2ccccc2N)cc1	0.4	10.8	18.5	-20.6	37.4	-8.2
CNC(=O)c1cc(Oc2ccc(NC(=O)Nc3ccc(Cl)c(C(F)(F)F)c3)cc2)ccn1	-53.2	-1.3	·	96.4*	21.6	6.8
Cc1cc(-n2c(SCC(=O)NCCC3=CCCCC3)nc3n[nH]c(C)c3c2=N)ccc1Cl	12.4	-4.5	10.6	87.6*	·	-11.7
Cc1cccc(Oc2ccc(NC(=O)c3ccccc3C(=O)O)cc2)c1C	-27.7	-2.4	-37.5	0.8	11.5	-0.3
Cc1cccc(C(=O)Oc2c(Br)cc(Br)cc2/C=N/NC(=O)c2ccncc2)c1	-3.8	-2.7	6.0	8.1	17.8	-16.6
Cc1ccc2[nH]c(C)c(CCNC(=O)c3c(N)no[n+]3[O-])c2c1	-35.4*	-1.1	-4.6	14.2	-7.4	-1.9
COc1cc(C2C(C#N)=C(N)Oc3cc(O)ccc32)cc(OC)c1OC (stereo not drawn)	·	·	·	·	·	21.8
COc1ccc(NC(=O)N(C)C[C@H]2Oc3c(NC(=O)Nc4ccc(C(F)(F)F)cc4)cccc3C(=O)N([C@@H](C)CO)C[C@H]2C)cc1	3.2	·	13.0	·	6.1	11.1
CCCNC(=O)N(C)C[C@@H]1Oc2ncc(Br)cc2C(=O)N([C@H](C)CO)C[C@@H]1C	7.5	19.6*!	7.4	1.3	-0.5	5.6
C[C@H](CO)N1C[C@H](C)[C@@H](CN(C)S(=O)(=O)c2ccccc2)OCCCC[C@H](C)Oc2ccc(NS(=O)(=O)c3ccc(Cl)cc3)cc2C1=O	-3.2	11.5	8.9	85.7*	-2.9	3.0
N/C(=N\OC(=O)c1ccc(=O)n(Cc2ccccc2)c1)c1ccccn1	-6.9	-0.2	-3.0	-20.6	8.1	·
COC(=O)C1=C(C)N(Cc2cccc(C(F)(F)F)c2)C(=NCc2ccc(C(F)(F)F)cc2)NC1c1ccc(C(F)(F)F)cc1 (stereo not drawn)	-26.4	-1.2	1.9	76.7*	30.2	·
O=C(C1CC1)N1C[C@@H]2[C@H](c3ccccc31)[C@H](CO)N2C(=O)c1cccc(F)c1	2.3	·	5.2	-2.0	-1.7	1.2
CCn1c(SCc2nc3sc(C(=O)O)c(C)c3c(=O)[nH]2)nc2ccccc21	·	·	·	·	·	4.8
CN1CCN(C2Cc3ccccc3Sc3cc(C(F)(F)F)ccc32)CC1 (stereo not drawn)	-51.0	-1.1	11.2	20.8	43.1	·
O=C(O)C/C(=C\c1ccc(N2CCOCC2)c([N+](=O)[O-])c1)c1nc2ccccc2s1	-25.1*	-6.9	-24.1	1.2	-15.0	3.1
CCN(c1ccc(OC)cc1)S(=O)(=O)c1ccc2c(c1)NC(=O)CS2	-27.2*	-6.9	-33.6	-0.5	·	-28.2
CC(C)CC#Cc1ccc([C@@H]2[C@H](CO)N3C(=O)CN(C(=O)NC4CCCC4)C[C@@H]23)cc1	-1.0	-2.1	2.9	·	5.8	·
O=c1oc2ccccc2cc1-c1nc2c(s1)CCCC2	10.2	-3.5	42.8	·	59.6*	-20.4
COc1ccc(-c2nnc(SCCC(=O)O)n2-c2ccccc2)cc1OC	3.7	15.0*	-0.9	·	10.2	·
O=C(Nc1cccc(NC(=O)c2cccs2)c1)c1ccc([N+](=O)[O-])o1	-54.0	-1.7	18.3	100.8*	14.4	-93.5
C[C@@H]1CN([C@@H](C)CO)S(=O)(=O)c2ccc(/C=C/c3ccccc3)cc2O[C@H]1CN(C)C(=O)c1ccccc1	-5.8	·	23.6	70.9*	31.3	-18.3
COc1cc(C(=O)NNC(=O)C2CC=CCC2C(=O)O)cc(OC)c1OC (stereo not drawn)	24.9	-4.6	-34.0	-11.1	6.5	·
SMILES	Ecoli rRNA inh	SIRT5 block	LGR2 antag	PAX8 reporter	EWS-Fli inh	PGC1a acetyl inh
C[C@H]1CN([C@@H](C)CO)S(=O)(=O)c2ccc(-c3cccc(F)c3)cc2O[C@@H]1CN(C)S(=O)(=O)c1ccccc1	-1.8	15.6*	6.8	·	8.6	-5.0
N/C(=N\OC(=O)c1cccc2ccccc12)c1ccccn1	-40.2	-4.3	48.2	-15.7	-33.6	1.5
Cc1ccc(-c2nc(C)sc2CC(=O)OCC(=O)Nc2cccc([N+](=O)[O-])c2)cc1	-3.2	-0.3	-3.4	108.7*	-3.9	·
COc1ccccc1CNC(=O)C1CCC(CNS(=O)(=O)c2cccs2)CC1 (stereo not drawn)	-2.0	-0.8	4.3	10.6	9.5	-7.3
C[C@@H]1CN([C@@H](C)CO)C(=O)c2cc(C#CC3CC3)cnc2O[C@H]1CN(C)C(=O)c1ccncc1	3.4	·	6.4	·	-3.6	4.0
CC(C)CC#Cc1ccc2c(c1)O[C@@H](CN(C)S(=O)(=O)c1ccc(F)cc1)[C@@H](C)CN([C@@H](C)CO)S2(=O)=O	-0.3	·	46.8	94.9*	18.8	-13.2
Cc1ccccc1S(=O)(=O)N1[C@H](C#N)[C@H](c2ccc(C#CC3CCCC3)cc2)[C@H]1CO	7.6	-1.0	15.4	·	-12.7	-10.5
Cc1ccccc1C(=O)Nc1ccc(-c2nc3ccc(C(=O)c4ccccc4)cc3[nH]2)cc1	·	·	11.9	·	·	-2.6
CO[C@H]1CN(C)C(=O)c2cc(NC(=O)c3nc4ccccc4s3)ccc2OC[C@@H](C)NC[C@H]1C	0.1	-3.2	12.1	-30.9	-4.8	-7.7
Cc1cccc(-c2n[nH]c(S(C)(=O)=O)c2C#N)c1	-15.8	-2.4	-4.6	-15.5	-16.0	·
COc1cccc2c(=O)n(CC(=O)N3CCCc4ccccc43)ccc12	-0.5	23.0*	39.1	20.8	7.5	-11.1
CC=Cc1ccc2n(c1=O)C[C@@H]1[C@@H](CO)[C@H](C(=O)NC3CCCC3)N(CCC)[C@H]21 (mixture of isomers)	-1.0	15.4*	-6.8	·	-4.6	6.4
COc1ccc(S(=O)(=O)N(C)C[C@@H]2Oc3ccc(NS(=O)(=O)c4cccs4)cc3C(=O)N([C@H](C)CO)C[C@H]2C)cc1	-1.2	-2.1	-11.4	·	-7.0	-4.7
CN(C)c1ccc(C=c2c3cc([N+](=O)[O-])ccc3n3c2cc(-c2ccccc2)[n+]3C)cc1	-5.5	-10.0	42.9	113.8*	56.3*	·
O=C1O[C@H](c2ccccc2)[C@H](c2ccccc2)N2[C@H]1[C@@H](C(=O)N1CCCCCCC1)[C@]1(C(=O)Nc3ccccc31)[C@H]2c1ccccc1OCCO	·	-5.6	·	78.6*	19.9	-8.3
Cc1ccc(CNC(=O)C2CCCN(c3nc(C)cc(C)n3)C2)cc1 (stereo not drawn)	19.4	-2.2	-7.4	-0.5	-41.2	-2.9
O=C(COC(=O)c1cc([N+](=O)[O-])ccc1N1CCOCC1)Nc1ccc(Cl)cc1	-33.5*	2.7	-1.5	18.3	8.6	0.1
